Most compounds without a hit are left out; they make up all but 6.7% or so of the library.
MCF10A rereplic: A quantitative high throughput screen for small molecules that induce DNA re-replication in MCF 10a normal breast cells; MCF 10A DNA re-replication, Hoechst nuclear intensity, 48 h; Potency, µM (top dose mostly 46.1 µM), without a hit: at the top dose activity, positive = re-replication, most hits filed as activators; 350,000 compounds, 2.9% hits; also: % of control where 0% means no effect; nearly all actives have a fitted effect of over 50% in size
PINK1 expr mod: A Quantitative High throughput Screen to Identify Chemical Modulators of PINK1 Expression. PINK1 immunofluorescence, high-content cytometry, 24 h. Potency, µM (doses to about 76.6 µM), without a hit: at the top dose activation (PINK1 increase), usual class: activators. 410,000 compounds, 0.2% hits. AID 624263, 2012; active = well fitted activation curve with a large enough effect; inconclusive = small, poorly fitted or top-dose-only effect; cell line not stated here; also: % of control where 0% means no effect; nearly all actives have a fitted effect of over 65% in size
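Stable cell line treated 24 h with compounds at 5 concentrations (CCCP controls), then fixed and immunostained for PINK1 plus nuclear and cell stains; PINK1 immunofluorescence quantified by laser-scanning microplate cytometry.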
KB-V1 MDR tox: qHTS assay for MDR1-selective chemotherapeutics: Primary screen using the drug-selected MDR subline cells KB-V1 | KB-V1 MDR cells viability, CellTiter-Glo, 72 h | Potency, µM (highest dose often 46.1 µM), usual class: cytotoxic | 400,000 compounds, 3.4% hits; also: % is scaled to controls: 0 for no effect and ±100 for the full control effect; nearly all actives have a fitted effect of over 60% in size
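Following 72 h at 37 degrees C with compound, KB-V1 cell viability was read by CellTiter-Glo luminescence, medium being phenol-red-free DMEM plus 10% FBS; concentration-response parameters came from normalized, curve-fitted qHTS data.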
SW480 rerep: A quantitative high throughput screen for small molecules that induce DNA re-replication in SW480 colon adenocarcinoma cells | SW480 DNA re-replication, Hoechst DNA content imaging, 48 h | 340,000 compounds, 1.8% hits | Potency, µM (highest dose often 46.1 µM), for the others: top-dose re-replication activation, most hits filed as activators; also: % of control where 0% means no effect; nearly all actives have a fitted effect of over 55% in size
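DNA re-replication was detected as more nuclei of elevated Hoechst intensity after 48 hr exposure to compound (23 nL pinned per well of 250 cells).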
KB-3-1 cytotox: qHTS assay for MDR1-selective chemotherapeutics: Primary screen using the parental adenocarcinoma cell KB-3-1; KB-3-1 viability, CellTiter-Glo ATP luminescence, 72 h; Potency, µM (series often up to 46.1 µM), most hits filed as cytotoxic; 400,000 compounds, 1.4% hits; also: % is scaled to controls: 0 for no effect and ±100 for the full control effect; nearly all actives have a fitted effect of over 60% in size
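Screening of KB-3-1 cells (DMEM, 10% FBS, phenol-red free) ran from lowest to highest compound concentration; after 72 h at 37 °C viability was read luminescently and curves fitted.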
* marks the source's active call; other numbers are inactive results; i = inactive; ? = inconclusive; . = no result shown; [ ] = another dose, or the depositor's remark. Unless noted, calls follow the shape of the dose curve; as a rule, active = well fitted curve in the direction sought with a large enough effect; inconclusive = small, poorly fitted or top-dose-only effect, or another doubt; inactive = no such curve, though single readings can be large; an effect the other way counts as inactive or inconclusive. Potency is read from the fitted curve at half-maximal effect.

SMILES	MCF10A rereplic	PINK1 expr mod	KB-V1 MDR tox	SW480 rerep	KB-3-1 cytotox
Nc1cccc(CCc2nc3cc4ccccc4cc3[nH]2)c1	7.3µM*	18%	5.8µM*	3.7µM*	5.2µM*
Cc1ccc(C(=O)Nc2ccc(Cl)cc2C)c(Cl)c1	11%	0%	16µM*	3%	i
CCCCc1c(-c2cccc(Br)c2)ncn1CCc1ccccc1OC	.	-1%	10µM*	.	?
Cc1ccc(NC(=O)C2CC(=O)N(C(C)c3ccccc3)C2)cc1 (configuration not stated)	2%	1%	18µM*	0%	i
CC(OC(=O)c1cc(Br)ccc1O)C(=O)Nc1ccc(S(=O)(=O)N2CCCC2)cc1 (configuration not stated)	?	16µM*	23µM*	?	?
CCOC(=S)SCc1cn2ccc(C)cc2n1	16µM*	-4%	i	4%	i
Cc1cccc(C)c1Nc1nn2c(=O)c3cc4c(cc3nc2s1)OCO4	.	0%	i	.	i
Cc1cc(O)c2c(c1)C(=O)[C@@]13Oc4c5c(c(O)c6c(O)cc(C)cc46)C(=O)C[C@H](O)[C@H]5[C@@H]1[C@@H](O)CC(=O)C3=C2O	10%	1%	i	?	i
Cn1c2c(c(=O)n(C)c1=O)C(C(F)(F)F)(C(F)(F)F)N=C(c1ccc(Cl)cc1)N2	?	?	2.3µM*	13%	2.3µM*
O=C(N/N=C/c1ccccn1)c1ccccc1	?	-3%	i	8%	i
CC1CCN(S(=O)(=O)c2ccc3c(c2)N(CC(=O)NCCCN2CCCCC2)C(=O)CS3)CC1	15%	-2%	i	12%	i
Fc1ccc(-c2nc(Nc3ccc(F)c(Cl)c3)nc3c2COc2ccccc2-3)cc1	.	-1%	i	.	i
COc1ccc(/C=N/NC(=O)c2cc(-c3ccccc3OC(C)C)nc3ccccc23)cc1CN1CCOCC1	8.2µM*	3%	?	27%	i
Cn1cccc1CC(=O)N/N=C\c1c2ccccc2cc2ccccc12	?	.	i	?	i
COc1ccc(Br)cc1C1=CC(=O)C[C@H](c2ccc(F)cc2)C1	.	3%	16µM*	.	i
COc1cccc(S(=O)(=O)Nc2ccc3c(c2)C(=O)N(C)C[C@H](OC)[C@H](C)CN(Cc2ccccc2F)[C@@H](C)CO3)c1	.	.	15µM*	.	?
O=C(CN1c2cccc3cccc(c23)S1(=O)=O)NCCc1ccc(F)cc1	-2%	1%	i	-14%	i
CCN1CCN(c2oc(/C=C/c3ccccc3OC)nc2C#N)CC1	.	2%	.	.	.
Nc1ccc(C(=O)n2c3ccccc3c3ccccc32)cc1	?	8%	1.8µM*	3.3µM*	2.3µM*
Cc1ccc(C)c(N2CCN(CCCNC(=O)c3nnc(Cc4ccc(F)cc4Cl)o3)CC2)c1	.	1%	.	.	.
Cc1cc([N+](=O)[O-])ccc1NC(=O)C(C)N1CCN(c2ccccn2)CC1 (configuration not stated)	0%	-2%	21µM*	-1%	i
Cc1ccc(S(=O)(=O)Nc2cc(C)cc(CCNC=O)c2C)cc1	-3%	3%	18µM*	1%	i
Nn1c(Cc2cccc3ccccc23)nnc1SCc1c(F)cccc1Cl	18%	1%	?	3%	i
CCn1c(=O)cc(OCC(=O)NCc2ccccc2Cl)c2ccccc21	.	1%	i	.	i
C=CCSc1nc2c(c(=O)[nH]c(=O)n2C)n1C/C=C(/C)Cl	16%	-1%	13µM*	-8%	i
SMILES	MCF10A rereplic	PINK1 expr mod	KB-V1 MDR tox	SW480 rerep	KB-3-1 cytotox
CCC1=Nc2cc(C(=O)NCCc3ccccc3)ccc2Sc2ccc(Cl)cc21	.	5%	i	.	10µM*
COc1cccc(-c2cc3c(c(OC)c2)OCCN(Cc2ccccc2O)C3)n1	.	2%	.	.	.
COc1ccc(NC(=O)CC2C(=O)N(c3cccc(OC)c3)C(=O)N2Cc2cccnc2)cc1 (configuration not stated)	.	2%	.	.	.
Cc1cc(Cl)n2c(nc3cc(F)c(F)cc32)c1C#N	?	-1%	5.8µM*	6.5µM*	7.3µM*
O=[N+]([O-])c1ccc2nc(CO)[nH]c2c1	.	.	i	.	i
O=C(N/N=C/c1ccccc1OC(F)F)c1cc(-c2ccncc2)nc2ccccc12	4.6µM*	7%	i	12µM*	18µM*
COc1ccc(NC(=O)N2CC3(CCN(C(=O)c4cccc(F)c4)CC3)C2)cc1	.	-1%	.	.	.
Cn1c(NC(=O)c2cccc(Cn3cc(Cl)cn3)c2)nc2ccccc21	-8%	11µM*	?	-2%	i
CCOC(=O)c1cc(-c2ccccc2)n(CCCC(=O)Nc2cccc(C)c2C)c1C	.	-1%	i	.	i
Cc1csc(NC(=O)c2cc3c(s2)CCCC3)n1	-8%	1%	i	10%	i
COCc1[nH]nc2c1C(c1ccnc3ccccc13)C(C#N)=C(N)O2 (configuration not stated)	?	?	i	16µM*	i
CN(CC(=O)Nc1cccc(F)c1)C(=O)c1cccc2ccccc12	12%	2%	18µM*	-3%	i
Cc1c(C(=O)CN2CCN(c3ccccc3)CC2)c2ccccc2n1C	10%	1%	i	-8%	i
COc1ccccc1CN(Cc1cc2cc(C)ccc2[nH]c1=O)Cc1nnnn1Cc1ccco1	22%	-3%	18µM*	5%	?
CC(=O)Nc1ccc(-c2ccnc3c2CC(C(=O)NCc2cccc(Cl)c2)O3)cc1 (configuration not stated)	.	9%	?	.	3.3µM*
Cc1ccc(NCc2ccc(O)c3ncccc23)cc1C	?	?	i	26%	?
CC(/C=C/c1ccco1)=N\NC(=O)C(O)c1ccccc1 (configuration not stated)	23µM*	3%	i	0%	i
O=C(C[n+]1cc(Br)cc2ccccc21)c1ccc(O)c(O)c1	.	6%	i	.	?
CCNc1ncc2nc(-c3ccccc3)c(=O)n(C[C@H]3CCCO3)c2n1	.	1%	.	.	.
O=C(O)CCCCNCc1ccccc1	-5%	10%[38.3 µM]	i	-1%	i
CCN(CC(=O)Nc1ccc(OC)cc1)C(=O)Cc1coc2cc(C)c(C)cc12	-1%	0%	16µM*	-1%	i
